The entries come from a sample that favours hits as a whole.
12-LOX inh = blocks human arachidonate 12S-lipoxygenase; P18054; purified 12hLO, xylenol orange hydroperoxide absorbance; Potency, µM (titrated, usually from 108 µM), for inactives: top-dose activity change, negative = inhibition, hits mostly inhibitors; 580,000 compounds, 1.1% hits; AID 1671190; note: potency is the fitted concentration of half-maximal effect
Target sequence (P18054 whole entry, looked up): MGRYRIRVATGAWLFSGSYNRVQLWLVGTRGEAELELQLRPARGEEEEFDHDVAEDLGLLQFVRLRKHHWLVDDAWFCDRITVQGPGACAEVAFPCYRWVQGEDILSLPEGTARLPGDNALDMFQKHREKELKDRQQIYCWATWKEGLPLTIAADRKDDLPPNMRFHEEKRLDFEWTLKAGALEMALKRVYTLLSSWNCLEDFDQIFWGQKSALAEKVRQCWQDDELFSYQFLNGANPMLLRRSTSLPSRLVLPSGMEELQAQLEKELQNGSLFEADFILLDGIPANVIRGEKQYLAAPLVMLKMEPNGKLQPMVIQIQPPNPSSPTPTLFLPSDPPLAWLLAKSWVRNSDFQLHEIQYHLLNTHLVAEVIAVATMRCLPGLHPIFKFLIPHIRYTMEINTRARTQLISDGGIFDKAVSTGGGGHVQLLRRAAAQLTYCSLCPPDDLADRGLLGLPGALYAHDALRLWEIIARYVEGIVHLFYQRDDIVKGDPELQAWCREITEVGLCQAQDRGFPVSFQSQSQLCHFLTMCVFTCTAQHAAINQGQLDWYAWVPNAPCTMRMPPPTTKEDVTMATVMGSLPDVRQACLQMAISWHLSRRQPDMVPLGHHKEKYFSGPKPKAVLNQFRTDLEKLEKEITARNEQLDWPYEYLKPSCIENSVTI
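Hydroperoxide product was detected by ferrous iron/xylenol orange as the 573 to 405 nm absorbance ratio. Arachidonic acid at 40 uM (final) was turned over for 30 min at room temperature by 150 nM human 12hLO, pH 7.0 Hepes buffer, after 15 min compound preincubation.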
TDP1 cell noCPT = qHTS for Inhibitors of human tyrosyl-DNA phosphodiesterase 1 (TDP1): qHTS in cells in absence of CPT | DT40 Tdp1-/- hTDP1 cells, no CPT, ATP luminescence, 48 h | Potency, µM (doses to about 46.2 µM), without a hit: at the highest dose activity change, negative = growth inhibition, usual class: inhibitors | 420,000 compounds, 15% hits | AID 686978, 2013; note: potency is the fitted concentration of half-maximal effect; nearly all actives have a fitted effect of over 55% in size
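Growth kinetics read by CellTiter-Glo luminescence after ≥48 hr at 37 °C. Cells: DT40 Tdp1-/- stably carrying human TDP1, 400 per well, compound exposure in the absence of CPT (DMSO vehicle).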
IL-1B inflam inh = inflammasome signaling inhibition, IL-1 beta readout; activity change, % at 57.5 µM; 360,000 compounds, 4.7% hits; THP-1 LPS/ATP IL-1B secretion, AlphaLISA, 16 h; hits give low values; in the data active = activity change below about -50%; inconclusive = mostly about -30% to -49%
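Secreted IL-1B measured by AlphaLISA bead assay after 16 h compound exposure of THP-1 cells; compounds (final up to 57.5 uM) added 1 h before LPS (250 ng/mL) and ATP (1.25 mM) stimulation; lower signal means less secretion.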
HT1080 IDH1KD tx = HT-1080 IDH1 knockdown cell toxicity (counter line); Potency, µM (doses to about 46.1 µM), for inactives: at the top dose activity, negative = toxicity, most hits filed as cytotoxic; 360,000 compounds, 2% hits; HT-1080 IDH1 knockdown viability, ATP luminescence, 48 h;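 note: potency is the fitted concentration of half-maximal effect; 0% = DMSO wells and -100% = cell-free medium wells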
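Using the IDH1-knockdown HT-1080 line run in the same batch and compound series as the NT line, viability after 48 h at 37 °C was determined by CellTiter-Glo luminescence and expressed as % activity.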
DT40 TDP1 CPT = DT40-hTDP1 cell growth loss with CPT; chicken DT40 Tdp1-/-;hTDP1 cells + 20 nM CPT, ATP luminescence, 48 h; Potency, µM (top dose mostly 46.2 µM), without a hit: at the highest dose activity change, negative = growth inhibition, hits mostly inhibitors; 420,000 compounds, 12% hits; AID 686979; note: potency is the fitted concentration of half-maximal effect; nearly all actives have a fitted effect of over 55% in size
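Chicken DT40 Tdp1-/- cells complemented with human TDP1, 400 cells/well, exposed to compounds plus 20 nM camptothecin for at least 48 h at 37 C; viability read as ATP content by CellTiter-Glo luminescence.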
HT1080NT lethal = kills 2HG-producing HT-1080-NT fibrosarcoma cells | HT-1080-NT fibrosarcoma viability, CellTiter-Glo ATP luminescence, 48 h | Potency, µM (series often up to 46.1 µM), for inactives: top-dose activity, negative = less viability, most hits filed as cytotoxic | 360,000 compounds, 1.6% hits;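 note: NT is the 2HG producing partner of a matched IDH1 knockdown line; potency is the fitted concentration of half-maximal effect; 0% = DMSO-treated cells and -100% = media-only wells without cells; nearly all actives have a fitted effect of over 55% in size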
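Read-out is CellTiter-Glo luminescence after 10 minutes at room temperature, following 48 hours' compound treatment of HT-1080-NT cells (750 cells/well, RPMI, 5% FBS, 37 degrees C).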
* hit, by the source's call; u = inconclusive; x = no result shown; [ ] = dose if it differs, or a comment. Unless noted, calls come from the whole dose curve; as a rule, active = well fitted curve in the direction sought with a large enough effect; inconclusive = small, poorly fitted or top-dose-only effect, or another doubt; inactive = no such curve, though single readings can be large; an effect the other way counts as inactive or inconclusive. Unless noted, % is set by controls: 0 for no effect and ±100 for the full control effect.

SMILES | 12-LOX inh | TDP1 cell noCPT | IL-1B inflam inh | HT1080 IDH1KD tx | DT40 TDP1 CPT | HT1080NT lethal
Cc1ccc(NC(=S)NC2CCN(Cc3ccccc3)CC2)cc1C | u | 26µM* | -20 | -6% | u | -21%
COc1ccc(S(=O)(=O)Nc2ccccc2-c2nnn(CC(=O)Nc3ccccc3OC)n2)cc1 | 2% | 8.2µM* | -1 | -2% | 6.5µM* | -2%
COc1ccccc1N(Cc1cc2cccc(C)c2[nH]c1=O)C(=O)c1cccc(Cl)c1 | -6% | 21µM* | x | x | 13µM* | x
Cc1ccccc1N(C)C1CN([S+](=O)([O-])c2ccccc2)C1 | -3%[6.33 µM] | x | x | x | x | x
Cc1noc(C)c1S(=O)(=O)N1CCC(C(=O)NCCc2noc(C3CC3)n2)CC1 | 0% | x | x | x | x | x
Cc1ccc(/C=C/C(=O)N(Cc2cccs2)C2CCS(=O)(=O)C2)cc1 (stereo not drawn) | 30% | 21µM* | -27 | 7% | u | -2%
CCOc1ccc(NS(=O)(=O)c2cc(NC(=O)Cc3c(F)cccc3Cl)ccc2OC)cc1 | -9% | x | x | x | x | x
COc1ccccc1-c1nc(N(C)C)c2ccccc2n1 | 32µM* | u | x | x | u | x
O=C(O)c1nn(CC2CC2)c2c1CN(C(=O)c1nccc3ccccc13)CC2 | 54% | x | x | x | x | x
CC#CC#Cc1cccc(=O)o1 | -12% | u | -75* | 21µM* | u | u
CCOC(=O)N1CCC(Nc2c(-c3ccccc3)c(=O)c2=O)CC1 | -12% | 23µM* | 6 | 13% | u | 0%
COc1ccc(CNC(=O)C2CCN(C(=O)c3ncn4c3COC(c3ccccc3)C4)CC2)cc1 (stereo not drawn) | 13% | x | x | x | x | x
Cc1ccc(S(=O)(=O)N2CCN(Cc3ccccc3Cl)CC2)cc1 | u | 18µM* | x | x | u | x
O=C(O)C[C@@H]1CCN(C(=O)C2CCCC2)C[C@@H]1CCN(CCN1CCOCC1)c1ccccc1 | 50% | x | x | x | x | x
CCOC(=O)CN1N=C(/C=C/c2ccc(C(C)C)cc2)CCC1=O | -9% | u | -56* | -11% | u | -8%
COCCNC(=S)N(CCc1c(C)[nH]c2ccc(F)cc12)Cc1ccc(C)cc1 | 0% | 18µM* | -73* | u | u | u
CN(C)c1ccc(-c2nnn(CC(=O)Nc3ccccc3N3CCOCC3)n2)cc1 | 13% | u | -77* | 0% | u | 10%
O=C(NCCc1ccccc1)c1ccc2c(c1)N(Cc1ccc(F)cc1Cl)C(=O)CS2 | 0% | -25% | x | x | -27% | x
Cc1ccc(C)c(S(=O)(=O)Nc2cc(SCC(=O)O)c(O)c3ccccc23)c1 | x | 6.5µM* | -98* | 18µM* | 5.8µM* | 23µM*
Cc1occc1C(=O)N1CCN(C(c2ccccc2)c2ccccc2)CC1 | -10% | u | -14 | 0% | u | 1%
COc1cc(NS(=O)(=O)c2ccc(NC(=S)NC(=O)c3ccc(F)c(F)c3)cc2)nc(OC)n1 | 13µM* | 4% | 38 | 9% | 2% | 9%
Cc1cccc(NC(=O)COc2ccc(-c3nn(C)c(=O)c4ccccc34)cc2)c1 | -28% | 16µM* | -52* | -21% | 12µM* | 0%
Cc1ccc2occ(CC(=O)N(Cc3ccc(Cl)cc3)Cc3ccco3)c2c1 | -11% | 23µM* | x | x | u | x
N#CC1(NC(=O)Cn2ncc(Cl)c(Cl)c2=O)CCCCC1 | 14% | 7.3µM* | -103* | 9.2µM* | 13µM* | 5.8µM*
N#CC1=C(N)S[C@H](C(=O)C23CC4CC(CC(C4)C2)C3)[C@H]1c1ccncc1 | x | u | -15 | u | u | 23µM*
SMILES | 12-LOX inh | TDP1 cell noCPT | IL-1B inflam inh | HT1080 IDH1KD tx | DT40 TDP1 CPT | HT1080NT lethal
CC(C)(CNC(=O)CCc1ncc(-c2ccc(F)cc2)o1)N1CCOCC1 | 1% | x | x | x | x | x
O=C(CCCc1ccccc1)Nc1ccccc1[N+](=O)[O-] | -17% | 21µM* | 4 | -11% | 10µM* | 1%
COc1ccc(-c2oc3c(c2-c2cnc(OC)nc2)C(O)CC3)cc1 (stereo not drawn) | u | u | -11 | -1% | u | 15%
CCN(CC(=O)NCCc1ccc(S(N)(=O)=O)cc1)Cc1nc2cc(OC)c(OC)cc2c(=O)[nH]1 | -2% | -11% | 20 | -1% | 1% | -1%
S=c1[nH]nc(COc2ccccc2)n1/N=C/c1cccc(Br)c1 | 32µM* | -16% | 34 | 0% | u | -4%
Cc1ccc([C@H]2C[C@H](O)[C@@H](n3cc(C4CC4)nn3)CN2Cc2cccs2)cc1 | u | 12µM* | -25 | -1% | 9.2µM* | -21%
CCOC(=O)/C(C#N)=C1/C=CN(Cc2ccccc2)C=N1 | 3% | 1% | -5 | -3% | -2% | u
NC(=O)C1CCN(c2ccc(S(=O)(=O)N3CCC(Cc4ccccc4)CC3)cn2)CC1 | -5% | 13µM* | -1 | -3% | u | 1%
O=C(CC1N=C2c3ccccc3N=C(SCc3ccccc3F)N2C1=O)NCc1cccs1 (stereo not drawn) | -1% | 18µM* | x | x | u | x
O=C(NCc1ccccc1)N1CC(n2cc(C(=O)N3CCOCC3)nn2)C1 | 54% | x | x | x | x | x
Cc1ccc(NC(=O)C2CCCN(S(=O)(=O)c3cccs3)C2)cc1 (stereo not drawn) | -4% | u | -5 | 0% | u | -3%
CCCc1cc(=O)[nH]c(SCC(=O)N2CCN(S(=O)(=O)c3ccc(C)c(C)c3)CC2)n1 | 6% | x | x | x | x | x
COc1ccc(CCC(C)(O)c2cc(-c3ccc(OC)cc3)no2)cc1 (stereo not drawn) | 2% | x | x | x | x | x
C/C(=N\NC(=O)c1ccc(Cl)c(Cl)c1)c1cccc(NC(=O)C(C)C)c1 | 13% | -23% | 0 | -1% | -8% | -6%
O=C(C1CCCC1)N1CCC(N2C(=O)C(O)C23CCCCC3)CC1 (stereo not drawn) | 14% | x | x | x | x | x
O=C(NCc1n[nH]c(=O)c2ccccc12)c1ccc(Cl)cc1Cl | -18% | x | x | x | x | x
CC(C)C[C@@H](C)C(=O)N(Cc1ccccc1)c1ccccc1 | -9% | u | -8 | 2% | u | 11%
CCCN1C(=O)c2cc(C(=O)Nc3ccc(OC)c(OC)c3)ccc2C1Nc1ccc(OC)c(OC)c1 (stereo not drawn) | -4% | u | 23 | -1% | -27% | -4%
COc1ccccc1C(=O)NCc1ccc(-c2nc3ncccc3o2)cc1 | -27% | x | x | x | x | x
S=C(NCCCc1cnc[nH]1)NCCCN(CCc1ccccc1)c1ccc(Br)cn1 | x | 8.9µM* | x | x | 10µM* | x
CCOCCCN(Cc1ccco1)C(=O)c1cc2c(=O)[nH]c3ccc(C)cc3c2s1 | 9% | 12µM* | -6 | -23% | 23µM* | -20%
COc1ccc(N(Cc2ccccc2)C(=O)c2ccccc2[N+](=O)[O-])cc1 | 24% | 9.2µM* | -17 | -5% | u | -10%
